Growth data for 9 compounds are collected here from PubChem BioAssay (NCI).

Compounds without any hit were thinned out: in the full panel of roughly 83,000, 20% have a hit.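 For each line, cells grew in 96-well plates with the test compound present at a single concentration for 48 hours.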 Unmarked numbers belong to inactive results. The source made the active and inactive calls. The calls were made as follows: active = growth percent below 10; inactive = the rest.

Test systems include SR leukemia; OVCAR-8 ovarian; OVCAR-5 ovarian; OVCAR-4 ovarian; SK-OV-3 ovarian; IGROV1 ovarian; OVCAR-3 ovarian; HS 578T breast; NCI/ADR-RES ovarian; T-47D breast; BT-549 breast; MDA-MB-435 melanoma; SW-620 colon; MCF7 breast; HCT-116 colon; HCC-2998 colon; RPMI-8226 leukemia; KM12 colon.
Assay in all cases: NCI-60 one-dose screen, 48 h (100 = growth as untreated, 0 = no growth, -100 = all killed)
Conditions in all cases: 10 µM unless noted

Take `O=C(COc1cccc(/C=C2/Oc3ccccc3C2=O)c1)Nc1nccs1`: the growth in the experiment with SR leukemia was -53.8% (active); in the experiment with OVCAR-8 ovarian, 61.8%; in the experiment with OVCAR-5 ovarian it was 86.6%; in the experiment on OVCAR-4 ovarian, 87.5%; in the experiment with SK-OV-3 ovarian, 266%; in the experiment with IGROV1 ovarian, -35% (active). The growth in the experiment with OVCAR-3 ovarian was 220%; in the experiment with HS 578T breast it was 88.6%; in the experiment with NCI/ADR-RES ovarian, 83.3%; in the experiment with T-47D breast, 166%; in the experiment with BT-549 breast it was 87.9%; in the experiment on MDA-MB-435 melanoma, 103%. The growth in the experiment with SW-620 colon is 97.2%; in the experiment with MCF7 breast, 54.4%; in the experiment with HCT-116 colon, 73.9%; with HCC-2998 colon, 105%.
For the compound `O=C1CC(c2nc3ccccc3[nH]2)CN1C1CCCCC1` (stereo not drawn), the growth in the experiment with SR leukemia is 97.4%; with RPMI-8226 leukemia it was 106%; with OVCAR-8 ovarian, 95.2%; with OVCAR-5 ovarian, 108%; in the experiment with OVCAR-4 ovarian, 102%; with OVCAR-3 ovarian, 110%. Besides, the growth was 102% in the experiment with HS 578T breast; 94.2% in the experiment with NCI/ADR-RES ovarian; 95.6% in the experiment on T-47D breast; 97.7% in the experiment with BT-549 breast; 107% in the experiment with MDA-MB-435 melanoma; 106% in the experiment on SW-620 colon. In addition, the growth is 89.7% in the experiment on MCF7 breast, 109% in the experiment with HCT-116 colon, 98.7% with HCC-2998 colon and 107% in the experiment on KM12 colon.
Take `O=S(=O)(NCCCNc1cc(-c2cn(-c3ccccc3)nc2-c2ccccc2)ccn1)c1ccc(C(F)(F)F)cc1`: the growth in the experiment on SR leukemia was 39.3%; in the experiment with RPMI-8226 leukemia, 44.1%; in the experiment with OVCAR-8 ovarian, 54.6%; in the experiment with OVCAR-4 ovarian it was 58.7%; in the experiment with SK-OV-3 ovarian, 68.9%; in the experiment on IGROV1 ovarian, 59.2%. For the same compound, the growth was 72% with OVCAR-3 ovarian; 61% with HS 578T breast; 46.2% in the experiment with NCI/ADR-RES ovarian; 38.7% with T-47D breast; 71.2% with BT-549 breast; 50% in the experiment with MDA-MB-435 melanoma. In addition, the growth in the experiment with SW-620 colon is 71.1%; with MCF7 breast, 39.2%; in the experiment on HCT-116 colon, 43.2%; with HCC-2998 colon, 64.1%; with KM12 colon, 40.5%.
As for `COc1ccccc1N1CCN(CCn2c(=O)c3c(c4ccccc4n3C)n(C)c2=O)CC1`, the growth in the experiment on SR leukemia was 78%; in the experiment with RPMI-8226 leukemia it was 109%; in the experiment on OVCAR-8 ovarian it was 85%; with OVCAR-5 ovarian, 111%; with OVCAR-4 ovarian, 114%; in the experiment on OVCAR-3 ovarian, 103%. In addition, the growth with HS 578T breast is 98.5%; in the experiment on NCI/ADR-RES ovarian, 100%; in the experiment with T-47D breast, 64.4%; in the experiment on BT-549 breast it was 99.3%; with MDA-MB-435 melanoma it was 106%; in the experiment with SW-620 colon, 98.9%. Also, the growth was 93.2% in the experiment on MCF7 breast, 98.4% in the experiment with HCT-116 colon, 104% in the experiment with HCC-2998 colon and 103% in the experiment with KM12 colon.
For the compound `CCCCCCCCCCCCS(=O)CC(C)O` (stereo not drawn), the growth with SR leukemia was 110%; in the experiment with OVCAR-8 ovarian, 103%; with OVCAR-5 ovarian, 103%; in the experiment on OVCAR-4 ovarian, 101%; in the experiment with SK-OV-3 ovarian, 102%; with IGROV1 ovarian, 120%. The growth was 120% in the experiment with OVCAR-3 ovarian; 101% in the experiment with HS 578T breast; 117% in the experiment with NCI/ADR-RES ovarian; 98.2% in the experiment with T-47D breast; 109% in the experiment on BT-549 breast; 96.3% with MDA-MB-435 melanoma. For the same compound, the growth in the experiment with SW-620 colon is 106%; in the experiment on MCF7 breast, 93.2%; in the experiment on HCT-116 colon, 109%; in the experiment on HCC-2998 colon it was 111%.
On to `O=S(=O)(NCCCNc1cc(-c2cn(-c3ccccc3)nc2-c2cccc(O)c2)ccn1)c1ccccc1`, for which the growth in the experiment on SR leukemia is 35.5%; with RPMI-8226 leukemia, 32.1%; in the experiment with OVCAR-8 ovarian, 46.1%; in the experiment on OVCAR-4 ovarian it was 59.8%; in the experiment with SK-OV-3 ovarian it was 66.4%; with IGROV1 ovarian it was 59.2%. The growth with OVCAR-3 ovarian is 58.9%; with HS 578T breast, 46.9%; in the experiment with NCI/ADR-RES ovarian it was 51.3%; in the experiment on T-47D breast, 18.4%; with BT-549 breast, 44.1%; with MDA-MB-435 melanoma, 52.3%. Further, the growth in the experiment on SW-620 colon is 25.5%; with MCF7 breast it was 31.6%; in the experiment with HCT-116 colon, 40%; with HCC-2998 colon, 22.1%; with KM12 colon it was 30.1%.
Take `Cc1noc(C)c1-c1cc(O)cc(C(O)c2ccccc2)c1` (stereo not drawn): the growth in the experiment with SR leukemia is 27.1%; in the experiment on OVCAR-8 ovarian it was 38.6%; in the experiment with OVCAR-5 ovarian, 73.3%; in the experiment on OVCAR-4 ovarian, 32.5%; in the experiment on SK-OV-3 ovarian, 43.7%; with IGROV1 ovarian it was 46%. Moreover, the growth is 46.7% in the experiment on OVCAR-3 ovarian; 33.7% in the experiment on HS 578T breast; 59.2% in the experiment on NCI/ADR-RES ovarian; 47.1% in the experiment on T-47D breast; 64.7% with BT-549 breast; 43.9% in the experiment on MDA-MB-435 melanoma. Moreover, the growth in the experiment with SW-620 colon was 72.1%; in the experiment on MCF7 breast, 20.9%; with HCT-116 colon it was 58.1%; in the experiment on HCC-2998 colon, 62.2%; in the experiment on KM12 colon, 53.1%.
Take `O=C1C2CC=CCC2C(=O)N1CNc1ccc(Cl)cc1` (stereo not drawn): the growth in the experiment with SR leukemia was 126%; in the experiment with RPMI-8226 leukemia it was 116%; in the experiment on OVCAR-8 ovarian it was 110%; in the experiment with OVCAR-5 ovarian it was 87.6%; with OVCAR-4 ovarian, 112%; in the experiment on OVCAR-3 ovarian, 107%. Further, the growth was 79.3% in the experiment on HS 578T breast; 95.2% in the experiment on NCI/ADR-RES ovarian; 86.2% in the experiment with T-47D breast; 84.1% in the experiment with BT-549 breast; 108% in the experiment on MDA-MB-435 melanoma; 94% in the experiment on SW-620 colon. In addition, the growth is 102% in the experiment on MCF7 breast, 90.1% in the experiment on HCT-116 colon, 98.8% with HCC-2998 colon and 104% in the experiment with KM12 colon.
For `Nc1cc(O)cc2cccnc12`, the growth in the experiment on SR leukemia was 73%; in the experiment with RPMI-8226 leukemia it was 68.9%; in the experiment with OVCAR-8 ovarian it was 80.9%; in the experiment on OVCAR-5 ovarian it was 107%; in the experiment on OVCAR-4 ovarian, 105%; in the experiment on IGROV1 ovarian, 53.4%. Also, the growth was 88.8% in the experiment on OVCAR-3 ovarian; 121% in the experiment on HS 578T breast; 87.3% in the experiment on NCI/ADR-RES ovarian; 83.9% with T-47D breast; 87% in the experiment with BT-549 breast; -9.72% (active) in the experiment with MDA-MB-435 melanoma. Besides, the growth with SW-620 colon was 79.7%; in the experiment with MCF7 breast it was 55.8%; with HCT-116 colon it was 80.3%; in the experiment with HCC-2998 colon, 100%; in the experiment with KM12 colon, 99.8%.
